From PubChem BioAssay (EPA / NIEHS)
Calls of active or inactive are those of the source. How the source made its calls: active means hit-call score of the fitted dose curve at least 0.9, where 1 is the maximum; inactive means score below 0.9.

Assays:
[1] = read-out: TIMP metallopeptidase inhibitor 1 (TIMP1), TIMP1 (gene 7076); experiment: BSK_hDFCGF_TIMP1: BioMAP Diversity Plus: hDFCGF Assay for TIMP metallopeptidase inhibitor 1 (TIMP1) Biomarker Activity (AID 2283062); conditions: primary human foreskin fibroblasts; actives raise or lower the signal
Summary of the method: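 Human foreskin fibroblast primary cultures dosed for 24 h; secreted/surface TIMP-1 quantified by ELISA. Bidirectional curve fitting against DMSO baseline; cytotoxicity tracked in parallel cultures by SRB total-protein staining.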

[2] = read-out: Monokine induced gamma interferon (MIG), CXCL9 (gene 4283); experiment: BSK_hDFCGF_MIG: BioMAP Diversity Plus: hDFCGF Assay for Monokine induced gamma interferon (MIG) Biomarker Activity (AID 2283063); conditions: primary human foreskin fibroblasts; actives raise or lower the signal
Summary of the method: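 MIG/CXCL9 measured by ELISA 24 h after dosing primary human skin fibroblasts. Activity fitted in both directions against DMSO controls. Cytotoxicity was checked in parallel cultures by SRB staining read at 560 nm.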

[3] = read-out: Vascular cell adhesion molecule 1 (VCAM1), VCAM1 (gene 7412); experiment: BSK_hDFCGF_VCAM1: BioMAP Diversity Plus: hDFCGF Assay for Vascular cell adhesion molecule 1 (VCAM1) Biomarker Activity (AID 2283065); conditions: primary human foreskin fibroblasts; actives raise or lower the signal
Summary of the method: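 Human foreskin fibroblast primary cells dosed with chemical, VCAM-1 measured by ELISA at 24 h. Bidirectional curve fitting relative to DMSO as negative control/baseline.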

[4] = read-out: Intercellular Adhesion Molecule 1 (ICAM1), ICAM1 (gene 3383); experiment: BSK_KF3CT_ICAM1: BioMAP Diversity Plus: KF3CT Assay for Intercellular Adhesion Molecule 1 (ICAM1) Biomarker Activity (AID 2283067); conditions: primary human keratinocytes with fibroblasts; actives raise or lower the signal
Summary of the method: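 Human keratinocyte–foreskin fibroblast co-culture was treated for 24 h. Cell-surface ICAM-1 was quantified by ELISA, fitted bidirectionally relative to DMSO. Cytotoxicity was checked in parallel cultures by SRB total-protein staining.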

[5] = read-out: Interferon-gamma inducible Protein 10 (IP10), CXCL10 (gene 3627); experiment: BSK_KF3CT_IP10: BioMAP Diversity Plus: KF3CT Assay for Interferon-gamma inducible Protein 10 (IP10) Biomarker Activity (AID 2283068); conditions: primary human keratinocytes with fibroblasts; actives raise or lower the signal
Summary of the method: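 Human keratinocyte plus foreskin fibroblast primary co-culture exposed to test chemical for 24 h; IP-10 measured by ELISA. Concentration-response fitted bidirectionally against DMSO control as baseline.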

[6] = BSK_KF3CT_SRB: Viability Assessment in the BioMAP Diversity Plus: KF3CT Assay (AID 2283069); conditions: primary human keratinocytes with fibroblasts;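 further: total protein by sulforhodamine B staining as a cytotoxicity measure; fitted for both signal gain and loss against DMSO baseline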
Summary of the method: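 Keratinocytes co-cultured with foreskin fibroblasts (human primary); chemical added, 24 h; fix 10% TCA, stain 0.1% SRB, A560. Bidirectional fit vs DMSO.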

[7] = read-out: Interleukin-1 alpha (IL1a), IL1A (gene 3552); experiment: BSK_KF3CT_IL1a: BioMAP Diversity Plus: KF3CT Assay for Interleukin-1 alpha (IL1a) Biomarker Activity (AID 2283070); conditions: primary human keratinocytes with fibroblasts; actives raise or lower the signal
Summary of the method: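 Chemicals were dosed onto co-cultured human keratinocytes and foreskin fibroblasts, IL-1a was quantified by ELISA at 24 h, and activity was fitted in both directions relative to DMSO controls.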

[8] = read-out: TIMP metallopeptidase inhibitor 2 (TIMP2), TIMP2 (gene 7077); experiment: BSK_KF3CT_TIMP2: BioMAP Diversity Plus: KF3CT Assay for TIMP metallopeptidase inhibitor 2 (TIMP2) Biomarker Activity (AID 2283071); conditions: primary human keratinocytes with fibroblasts; actives raise or lower the signal
Summary of the method: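 Co-culture of human primary keratinocytes and foreskin fibroblasts, measured 24 h after chemical dosing. TIMP-2 quantified by ELISA and fitted in both directions relative to DMSO. Cytotoxicity checked in parallel cultures by SRB total-protein staining.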

[9] = read-out: Transforming growth factor beta 1 (TGFb1), TGFB1 (gene 7040); experiment: BSK_KF3CT_TGFb1: BioMAP Diversity Plus: KF3CT Assay for Transforming growth factor beta 1 (TGFb1) Biomarker Activity (AID 2283072); conditions: primary human keratinocytes with fibroblasts; actives raise or lower the signal
Summary of the method: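 Human keratinocyte/foreskin fibroblast co-culture; TGF-b1 measured by ELISA 24 h after dosing, fitted bidirectionally versus DMSO. Cytotoxicity checked in parallel cultures by total protein (SRB staining, 560 nm).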

[10] = read-out: C-C motif chemokine 2 (Homo sapiens) (UniProt P13500); experiment: BSK_KF3CT_MCP1: BioMAP Diversity Plus: KF3CT Assay for Monocyte Chemoattractant Protein 1 (MCP1/CCL2) Biomarker Activity (AID 2283073); conditions: primary human keratinocytes with fibroblasts; actives raise or lower the signal
Summary of the method: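 Human keratinocyte–foreskin fibroblast co-culture; MCP-1 measured by ELISA 24 h after dosing. Bidirectional fit vs DMSO; cytotoxicity tracked by SRB total protein in parallel cultures.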

[11] = read-out: Matrix Metallopeptidase 9 (MMP9), MMP9 (gene 4318); experiment: BSK_KF3CT_MMP9: BioMAP Diversity Plus: KF3CT Assay for Matrix Metallopeptidase 9 (MMP9) Biomarker Activity (AID 2283074); conditions: primary human keratinocytes with fibroblasts; actives raise or lower the signal
Summary of the method: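 Human keratinocyte/foreskin fibroblast co-culture; compound added; 24 h; MMP-9 by ELISA; bidirectional fit vs DMSO baseline.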

[12] = read-out: urokinase plasminogen activator (uPA), PLAU (gene 5328); experiment: BSK_KF3CT_uPA: BioMAP Diversity Plus: KF3CT Assay for urokinase plasminogen activator (uPA) Biomarker Activity (AID 2283075); conditions: primary human keratinocytes with fibroblasts; actives raise or lower the signal
Summary of the method: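 ELISA readout of uPA, analyzed for signal gain or loss relative to DMSO, from a human primary keratinocyte–foreskin fibroblast co-culture measured 24 h after chemical treatment.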

CD40, CD40 (gene 958) = experiment: BSK_LPS_CD40: BioMAP Diversity Plus: LPS Assay for CD40 Biomarker Activity (AID 2283076); conditions: primary human HUVEC with PBMC; actives raise or lower the signal
Summary of the method: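 HUVEC plus PBMC co-culture stimulated with LPS; CD40 quantified by ELISA 24 h after compound dosing. Fitting was bidirectional relative to DMSO. SRB staining of parallel cultures flagged overt cytotoxicity.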

[13] = read-out: E-selectin (Homo sapiens) (UniProt P16581); experiment: BSK_LPS_Eselectin: BioMAP Diversity Plus: LPS Assay for Eselectin Biomarker Activity (AID 2283077); conditions: primary human HUVEC with PBMC; actives raise or lower the signal
Summary of the method: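 Human umbilical vein endothelial cells co-cultured with PBMC under LPS stimulation; cell-surface E-selectin measured by ELISA 24 h after dosing. Change in either direction versus DMSO, with SRB total-protein staining in parallel cultures for cytotoxicity.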

[14] = read-out: Interleukin-8 (IL8), CXCL8 (gene 3576); experiment: BSK_LPS_IL8: BioMAP Diversity Plus: LPS Assay for Interleukin-8 (IL8) Biomarker Activity (AID 2283078); conditions: primary human HUVEC with PBMC; actives raise or lower the signal
Summary of the method: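 Human umbilical vein endothelial cells co-cultured with PBMC, LPS-stimulated, exposed to compound for 24 h. IL-8 quantified by ELISA; fitted in both directions against DMSO, with SRB total-protein staining of parallel cultures for cytotoxicity.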

[15] = BSK_LPS_SRB: Viability Assessment in the BioMAP Diversity Plus: LPS Assay (AID 2283079); conditions: primary human HUVEC with PBMC;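 further: total protein by sulforhodamine B absorbance as a cytotoxicity measure; measured one day after compound addition; fitted in both directions against DMSO so loss or gain of signal counts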
Summary of the method: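 Co-culture of human umbilical vein endothelial cells and PBMC, read 24 h after dosing. Total protein by 0.1% SRB staining after 10% TCA fixation, absorbance at 560 nm; bidirectional fit against DMSO.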

[16] = read-out: Interleukin-1 alpha (IL1a), IL1A (gene 3552); experiment: BSK_LPS_IL1a: BioMAP Diversity Plus: LPS Assay for Interleukin-1 alpha (IL1a) Biomarker Activity (AID 2283080); conditions: primary human HUVEC with PBMC; actives raise or lower the signal
Summary of the method: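 Human umbilical vein endothelial cells co-cultured with PBMC and stimulated with LPS; IL-1a measured by ELISA 24 h after dosing. Bidirectional fitting against DMSO; cytotoxicity checked by SRB staining in parallel cultures.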

[17] = read-out: Monocyte Chemoattractant Protein-1 (MCP1), CCL2 (gene 6347); experiment: BSK_LPS_MCP1: BioMAP Diversity Plus: LPS Assay for Monocyte Chemoattractant Protein-1 (MCP1) Biomarker Activity (AID 2283081); conditions: primary human HUVEC with PBMC; actives raise or lower the signal
Summary of the method: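 Human umbilical vein endothelial cells co-cultured with PBMC, LPS-stimulated; secreted MCP-1 measured by ELISA 24 h after compound addition. Bidirectional curve fitting against DMSO baseline; SRB total-protein staining in parallel cultures for cytotoxicity.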

[18] = read-out: Matrix Metallopeptidase 1 (MMP1), MMP1 (gene 4312); experiment: BSK_hDFCGF_MMP1: BioMAP Diversity Plus: hDFCGF Assay for Matrix Metallopeptidase 1 (MMP1) Biomarker Activity (AID 2283064); conditions: primary human foreskin fibroblasts; actives raise or lower the signal
Summary of the method: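 hDFCGF primary fibroblasts (human foreskin); chemical added; 24 h; MMP1 by ELISA; bidirectional fit vs DMSO.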

[19] = read-out: Plasminogen activator inhibitor-1 (PAI1), SERPINE1 (gene 5054); experiment: BSK_hDFCGF_PAI1: BioMAP Diversity Plus: hDFCGF Assay for Plasminogen activator inhibitor-1 (PAI1) Biomarker Activity (AID 2283066); conditions: primary human foreskin fibroblasts; actives raise or lower the signal
Summary of the method: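 Human foreskin fibroblast primary cells, 24 h chemical exposure; PAI-1 measured by ELISA. Bidirectional fitting relative to DMSO; parallel cultures stained with SRB for total protein to flag overt cytotoxicity.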

Measured: outcome

Sequence of E-selectin (Homo sapiens) (P16581 whole entry, looked up): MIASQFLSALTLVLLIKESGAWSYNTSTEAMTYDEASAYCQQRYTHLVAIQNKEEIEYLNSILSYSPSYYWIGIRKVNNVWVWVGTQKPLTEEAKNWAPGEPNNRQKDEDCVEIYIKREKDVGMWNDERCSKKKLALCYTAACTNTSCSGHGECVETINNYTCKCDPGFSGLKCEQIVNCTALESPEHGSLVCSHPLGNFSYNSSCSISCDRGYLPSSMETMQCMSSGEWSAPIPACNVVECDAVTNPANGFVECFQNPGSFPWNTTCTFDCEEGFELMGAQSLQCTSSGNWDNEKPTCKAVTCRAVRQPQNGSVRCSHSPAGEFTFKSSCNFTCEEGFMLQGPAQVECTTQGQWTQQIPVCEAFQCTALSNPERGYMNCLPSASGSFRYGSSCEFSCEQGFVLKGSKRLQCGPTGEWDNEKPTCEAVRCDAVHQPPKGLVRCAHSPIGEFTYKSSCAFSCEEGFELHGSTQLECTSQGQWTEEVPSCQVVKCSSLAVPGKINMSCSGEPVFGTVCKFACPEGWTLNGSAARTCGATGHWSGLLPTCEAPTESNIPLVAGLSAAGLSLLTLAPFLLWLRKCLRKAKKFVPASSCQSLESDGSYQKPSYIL

COP(=S)(OC)SCN1C(=O)c2ccccc2C1=O
not listed: [18] | [19]
inactive: all other assays above

CCC(C)c1ccc(O)cc1 (stereo not drawn)
not listed: [3] | [19]
inactive: all other assays above

OCCCl
not listed: [3] | [19]
inactive: all other assays above

c1ccc(C2CO2)cc1 (stereo not drawn)
not listed: [3]
inactive: all other assays above
